Drawing on PubChem BioAssay AID1159580 (chemical genetic matrix, 2015), this text covers normalized growth for 7 molecules.

Out of some 5,500 compounds screened, about 2,000 (36%) were called active. About 18% were inconclusive and are not listed. The list shows a part of the results. Unmarked numbers belong to inactive results. Rule as the data show it: active = normalized growth mostly below about 0.91 (no sharp cut-off); inconclusive = no clear call, values can overlap the other calls; inactive = mostly above about 0.92.

This assay can be described thus: chemical genetic growth profiling, strain panel (AID 1159580).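 Also: tested at 20 µM; growth read once vehicle control cultures reached saturation at 30 °C; 1 = growth at the plate median or of vehicle wells; lower values mean less growth of the strain.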 Conditions: S. cerevisiae deletion strains, growth OD.
The mark [1] stands for this setting: locus YHR030C, strain SLT2, stronger effect = lower value.
[2] abbreviates: locus YHR079C, strain IRE1, stronger effect = lower value.
[3] abbreviates: locus YJL095W, strain BCK1, stronger effect = lower value.
Where [4] appears, read: locus YJR066W, strain TOR1, stronger effect = lower value.
Where [5] appears, read: locus YLR113W, strain HOG1, stronger effect = lower value.
Setting [6] is: locus YNL183C, strain NPR1, stronger effect = lower value.
[7] abbreviates: locus YOR231W, strain MKK1, stronger effect = lower value.
Where [8] appears, read: locus YPL256C, strain CLN2, stronger effect = lower value.
Where [9] appears, read: locus YAL040C, strain CLN3, stronger effect = lower value.
Setting [10] is: locus YCL061C, strain MRC1 (second series), stronger effect = lower value.
[11] abbreviates: locus YDR150W, strain NUM1, stronger effect = lower value.
Setting [12] is: locus YDR363W, strain ESC2, stronger effect = lower value.
Setting [13] is: locus YER002W, strain NOP16, stronger effect = lower value.
[14] abbreviates: locus YGR078C, strain PAC10, stronger effect = lower value.
The mark [15] stands for this setting: locus YJR075W, strain HOC1, stronger effect = lower value.
Setting [16] is: locus YNL128W, strain TEP1, stronger effect = lower value.
The mark [17] stands for this setting: locus YNL153C, strain GIM3, stronger effect = lower value.
The mark [18] stands for this setting: locus YNL175C, strain NOP13, stronger effect = lower value.
Where [19] appears, read: locus YNL197C, strain WHI3, stronger effect = lower value.
Where [20] appears, read: locus YNL224C, strain SQS1, stronger effect = lower value.
The mark [21] stands for this setting: locus YOR083W, strain WHI5 (second series), stronger effect = lower value.
The mark [22] stands for this setting: locus YPL055C, strain LGE1, stronger effect = lower value.
Setting [23] is: locus YPL241C, strain CIN2, stronger effect = lower value.
[24] abbreviates: locus YGR229C, strain SMI1, stronger effect = lower value.
[25] abbreviates: locus YMR263W, strain SAP30, stronger effect = lower value.
Setting [26] is: locus YNL322C, strain KRE1, stronger effect = lower value.
Where [27] appears, read: locus YMR307W, strain GAS1, stronger effect = lower value.

As for `COC(=O)C(OC(C)=O)[C@H]1C(C)(C)C(OC(C)=O)[C@@H]2CC3=C4CC(=O)O[C@@H](c5ccoc5)[C@]4(C)CCC3[C@@]1(C)C2=O` (some centres not stated), the normalized growth reads like this: under setting [1], 0.961; under setting [2], 0.967; under setting [3], 0.979; under setting [4], 0.917; under setting [5], 0.99; under setting [6], 0.932. Moreover, the normalized growth is, setting by setting: under setting [7], 0.989; under setting [8], 0.951.

For `CN(N=O)c1cc(O)ccc1O`, the normalized growth reads like this: under setting [9], 0.98; under setting [10], 0.99; under setting [11], 1; under setting [12], 0.975; under setting [13], 1; under setting [14], 0.988. Further, the normalized growth by setting is: under setting [15], 0.989; under setting [16], 0.993; under setting [17], 1.02; under setting [18], 0.983; under setting [19], 1.01; under setting [20], 0.991. The normalized growth under setting [21] was 0.991, the normalized growth under setting [22] is 0.972 and the normalized growth under setting [23] is 0.987.

Take `CCC(NC(C)C)C(O)c1ccc(O)c(O)c1` (configuration not stated): the normalized growth is, setting by setting: under setting [9], 1; under setting [10], 0.992; under setting [12], 1.02; under setting [13], 1.01; under setting [14], 1.02; under setting [24], 0.976. The normalized growth is 1.01 under setting [1]; 0.97 under setting [2]; 0.982 under setting [3]; 0.954 under setting [4]; 0.99 under setting [5]; 1.02 under setting [25]. Further, the normalized growth under setting [17] was 1; the normalized growth under setting [18] was 1.02; the normalized growth under setting [6] was 0.923; the normalized growth under setting [19] was 1.02; the normalized growth under setting [20] is 1.01; the normalized growth under setting [26] is 0.992. Besides, the normalized growth under setting [21] is 1.03, the normalized growth under setting [7] is 0.982, the normalized growth under setting [23] is 0.991 and the normalized growth under setting [8] was 0.96.

For the molecule `CN(N=O)c1ccc(O)c(O)c1`, the normalized growth (locus YAL013W, strain DEP1, stronger effect = lower value) is 0.957; the normalized growth under setting [9] is 0.997; the normalized growth under setting [10] was 0.946; the normalized growth under setting [11] was 0.934 (active); the normalized growth under setting [12] was 0.928; the normalized growth under setting [13] was 0.974. Moreover, the normalized growth runs as follows: under setting [14], 0.972; under setting [15], 0.93; under setting [25], 0.998; under setting [18], 0.976; under setting [19], 0.964; under setting [20], 0.994. Also, the normalized growth by setting is: under setting [21], 0.98; under setting [22], 0.993.

Regarding `CC(C)CC(NC(=O)C(Cc1ccccc1)NC(=O)CNC(=O)CNC(=O)C(N)Cc1ccc(O)cc1)C(=O)O` (configuration not stated), the normalized growth (locus YBR021W, strain FUR4, stronger effect = lower value) is 0.858; the normalized growth (locus YBR229C, strain ROT2, stronger effect = lower value) was 0.95; the normalized growth (locus YCL029C, strain bik1, stronger effect = lower value) is 0.979; the normalized growth (locus YDL035C, strain GPR1, stronger effect = lower value) is 0.956; the normalized growth (locus YDL074C, strain BRE1, stronger effect = lower value) is 1.01; the normalized growth (locus YDL101C, strain DUN1, stronger effect = lower value) was 1.02. Also, the normalized growth by setting is: (locus YDL185W, strain tfp1, stronger effect = lower value) 0.973; (locus YDL192W, strain arf1, stronger effect = lower value) 0.995; (locus YDR101C, strain arx1, stronger effect = lower value) 0.976; under setting [11], 0.989; (locus YDR162C, strain NBP2, stronger effect = lower value) 0.951; (locus YDR318W, strain mcm21, stronger effect = lower value) 0.991. Further, the normalized growth runs as follows: (locus YDR388W, stronger effect = lower value) 0.978; (locus YDR502C, strain sam2, stronger effect = lower value) 1.01; (locus YEL061C, strain CIN8, stronger effect = lower value) 0.987; (locus YER110C, stronger effect = lower value) 0.988; (locus YER155C, strain BEM2, stronger effect = lower value) 1.01; (locus YER167W, strain BCK2, stronger effect = lower value) 0.989. In addition, the normalized growth is, setting by setting: (locus YGL078C, strain dbp3, stronger effect = lower value) 0.999; (locus YGL086W, strain mad1, stronger effect = lower value) 1; (locus YGL248W, strain PDE1, stronger effect = lower value) 1; (locus YGR135W, strain pre9, stronger effect = lower value) 0.96; under setting [24], 0.963; (locus YGR252W, strain gcn5, stronger effect = lower value) 1.07. For the same molecule, the normalized growth was 0.984 under setting [1]; 0.996 (locus YHR079C, strain IRE1 (second series), stronger effect = lower value); 0.982 (locus YHR094C, strain hxt1, stronger effect = lower value); 0.998 (locus YHR129C, strain ARP1, stronger effect = lower value); 0.994 (locus YHR200W, strain rpn10, stronger effect = lower value); 0.948 (locus YIL066C, strain RNR3, stronger effect = lower value). Also, the normalized growth runs as follows: (locus YIL073C, strain SPO22, stronger effect = lower value) 1.28; (locus YIL125W, strain kgd1, stronger effect = lower value) 0.993; (locus YIR030C, strain dcg1, stronger effect = lower value) 1; under setting [3], 1.06; (locus YJL134W, strain LCB3, stronger effect = lower value) 0.987; (locus YJL168C, strain set2, stronger effect = lower value) 1.01. The normalized growth (locus YJL187C, strain SWE1 (second series), stronger effect = lower value) is 1.03; the normalized growth (locus YJR043C, strain POL32, stronger effect = lower value) is 0.976; the normalized growth (locus YKL009W, strain mrt4, stronger effect = lower value) was 1.01; the normalized growth (locus YKL068W, stronger effect = lower value) is 0.989; the normalized growth (locus YKL085W, strain MDH1 (second series), stronger effect = lower value) is 0.99; the normalized growth (locus YKL085W, strain MDH1, stronger effect = lower value) was 0.99. In addition, the normalized growth is 1 (locus YKL190W, strain CNB1, stronger effect = lower value); 1.01 (locus YKR001C, strain vps1, stronger effect = lower value); 1.38 [resistant] (active) (locus YLR039C, strain RIC1, stronger effect = lower value); 0.981 (locus YLR058C, strain SHM2, stronger effect = lower value); 0.994 (locus YLR102C, strain apc9, stronger effect = lower value); 1.46 [resistant] (active) (locus YLR262C, strain YPT6, stronger effect = lower value). Moreover, the normalized growth was 1.01 (locus YLR268W, strain sec22, stronger effect = lower value); 0.986 (locus YLR330W, strain CHS5, stronger effect = lower value); 0.889 (locus YLR342W, strain FKS1 (second series), stronger effect = lower value); 0.988 (locus YLR371W, strain rom2, stronger effect = lower value); 1 (locus YLR418C, strain cdc73, stronger effect = lower value); 0.975 (locus YML016C, strain PPZ1, stronger effect = lower value). Further, the normalized growth by setting is: (locus YML032C, strain rad52, stronger effect = lower value) 0.97; (locus YML124C, strain tub3, stronger effect = lower value) 0.998; (locus YMR078C, strain ctf18, stronger effect = lower value) 0.986; (locus YMR223W, strain ubp8, stronger effect = lower value) 0.988; under setting [27], 1.01; (locus YNL067W, strain RPL9B, stronger effect = lower value) 1.05. Besides, the normalized growth runs as follows: under setting [16], 0.969; (locus YNL233W, strain BNI4, stronger effect = lower value) 1.04; (locus YNL250W, strain rad50, stronger effect = lower value) 0.981; (locus YNL271C, strain bni1, stronger effect = lower value) 0.988; (locus YNL298W, strain CLA4, stronger effect = lower value) 0.979; (locus YNL307C, strain MCK1, stronger effect = lower value) 0.987. Further, the normalized growth by setting is: under setting [26], 0.997; (locus YNR052C, strain pop2, stronger effect = lower value) 0.981; (locus YOL012C, strain htz1) 0.972; (locus YOL147C, strain pex11, stronger effect = lower value) 0.993; (locus YOR061W, strain CKA2, stronger effect = lower value) 0.961; (locus YOR069W, strain VPS5, stronger effect = lower value) 0.99. Moreover, the normalized growth was 1.02 (locus YOR136W, strain idh2, stronger effect = lower value); 0.995 (locus YOR144C, strain elg1, stronger effect = lower value); 0.996 (locus YOR184W, strain ser1, stronger effect = lower value); 0.989 (locus YOR316C, strain cot1, stronger effect = lower value); 0.988 under setting [22]; 0.985 under setting [23]. The normalized growth was 0.992 (locus YPR119W, strain clb2, stronger effect = lower value); 0.991 (locus YPR141C, strain kar3, stronger effect = lower value); 0.979 (locus YPR163C, strain tif3, stronger effect = lower value); 0.997 (locus YPR167C, strain met16, stronger effect = lower value); 0.987 (strain wtn01, stronger effect = lower value).

For `CC(C)C[C@H](NC(=O)[C@@H](O)[C@H](N)Cc1ccccc1)C(=O)O`, the normalized growth under setting [9] is 1.05; the normalized growth under setting [10] is 1.01; the normalized growth under setting [11] is 1.03; the normalized growth under setting [12] is 0.994; the normalized growth under setting [13] is 1.02; the normalized growth under setting [14] is 0.998. The normalized growth by setting is: under setting [17], 1.03; under setting [18], 0.997; under setting [19], 0.996; under setting [20], 1.01; under setting [21], 0.989; under setting [22], 1.02.

Take `CC(C)C[C@H](NC(=O)[C@H](O)[C@H](N)Cc1ccccc1)C(=O)O`: the normalized growth is, setting by setting: under setting [9], 0.978; under setting [10], 1; under setting [12], 1.03; under setting [13], 1.03; under setting [24], 1; under setting [25], 0.994. In addition, the normalized growth under setting [27] is 0.986; the normalized growth under setting [16] is 0.981; the normalized growth under setting [17] is 0.986; the normalized growth under setting [18] was 0.999; the normalized growth under setting [19] is 1; the normalized growth under setting [20] is 0.99. For the same molecule, the normalized growth under setting [21] was 1.03.
